Source: PubChem BioAssay
Kir21 block – blocks the mouse Kir2.1 inward-rectifier potassium channel; B-score at 10 µM; P35561; HEK293-Kir2.1, FluxOR thallium flux fluorescence; hits give low values; 310,000 compounds, 0.85% hits;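 active means fluorescence ratio B-score at or below minus 3 SD of library scores, with starting-brightness B-score within 2 SD, cut at about -4.2 in these data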;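 further: channel flux triggered by added potassium and thallium sulfate stimulus; B-score of peak minus minimum fluorescence over baseline after thallium stimulus; more negative B-score means stronger Kir2.1 block with less thallium influx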
Target sequence (P35561 whole entry, looked up): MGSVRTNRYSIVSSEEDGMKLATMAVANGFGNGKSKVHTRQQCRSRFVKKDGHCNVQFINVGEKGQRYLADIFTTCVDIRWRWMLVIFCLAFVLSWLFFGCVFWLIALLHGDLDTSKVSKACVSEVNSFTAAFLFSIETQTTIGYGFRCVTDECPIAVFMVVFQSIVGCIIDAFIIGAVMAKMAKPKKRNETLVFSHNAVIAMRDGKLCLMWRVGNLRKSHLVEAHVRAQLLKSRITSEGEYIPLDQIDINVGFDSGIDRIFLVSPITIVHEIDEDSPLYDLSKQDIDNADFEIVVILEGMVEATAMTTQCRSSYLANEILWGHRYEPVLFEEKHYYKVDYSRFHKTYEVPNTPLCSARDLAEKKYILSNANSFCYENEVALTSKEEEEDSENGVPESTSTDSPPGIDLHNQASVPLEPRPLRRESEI
M18AAP inhibitor – blocks P. falciparum M18 aspartyl aminopeptidase | recombinant PfM18AAP, H-Glu-NHMec fluorogenic cleavage | inhibition, % at 7.35 µM | 290,000 compounds, 1.2% hits;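 active means inhibition above the campaign mean inhibition over all tested compounds plus 3 SD, cut at about 28% in these data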;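 further: 0% = plate median of test compound wells and 100% = 2 mM ZnCl2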
DNA FID counter – displaces DNA intercalator in HCV helicase counter-screen; AID 1845; inhibition, % at 7.9 µM; DNA fluorescent intercalator displacement, fluorescence; 290,000 compounds, 0.17% hits; in the data active means inhibition above about 37%;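 further: 0% = vehicle and 100% = reference compound; higher means more ethidium bromide displaced from hairpin DNA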
Rce1 inh – inhibitors of yeast Ras-converting enzyme; yeast membranes, quenched prenylated peptide cleavage fluorescence; calls only; 290,000 compounds, 0.27% hits;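 active means fall in fluorescence gain of 50% or more versus controls, with final raw signal at or below 3038400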;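 further: plate controls were neutral control wells for no effect and wells lacking membranes for full effect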
* hit, by the source's call; i = inactive; x = no result shown; + = active, no number. Most compounds without a hit are left out; they make up all but 2.3% or so of the library.

SMILES	Kir21 block	M18AAP inhibitor	DNA FID counter	Rce1 inh
CN(C(=O)c1cccc(COc2ccc(Cl)cc2Cl)c1)c1ccccc1	-5.98*	-6.5	-18.1	i
CCc1ccc(OC)c(S(=O)(=O)Nc2ccc(Cc3ccncc3)cc2)c1	-0.7	-3.7	-19.0	i
O=C(O)c1ccccc1NS(=O)(=O)c1ccc(NNC(=S)Nc2ccc(OC(F)F)cc2)c([N+](=O)[O-])c1	0.01	43.8*	16.9	i
Cc1ccc2cccc(S(=O)(=O)Nc3ccc4c(c3)OCO4)c2n1	-5.32*	3.4	-7.2	i
CCOc1ccc(NC(=O)C2CCCN2S(=O)(=O)c2ccc(OCC)cc2)cc1 (configuration not stated)	1.12	-6.8	-36.8	i
Cc1ccc(S(=O)(=O)NCCSc2nnnn2-c2ccccc2)cc1	-7.08*	4.2	-14.1	i
CN(C)c1nc(-c2ccccc2)c2cc(Cl)ccc2n1	-0.9	7.7	-12.3	i
OC(CNCCc1ccc(C(F)(F)F)cc1)COC(c1ccccc1)c1ccccc1 (configuration not stated)	-7.88*	2.2	35.8	i
Cc1cccc(NC(=O)CN2CCc3cc4c(cc3C2)OCCCO4)c1	0.45	20.3	5.2	i
COc1ccc(CC(=O)Nc2ccc(N3CCCC3)c(C)c2)cc1	-9.82*	14.4	-11.5	i
Cc1nc2c3cc(Cl)ccc3n(CCN3CCCCC3)c2s1	-2.55	14.4	39.2*	i
CC(C)OCCCNC(=O)c1cc(-c2cccnc2)nc2ccccc12	0.76	-1.4	-23.5	i
CN(C)CCCN1c2ccccc2CCc2ccccc21	-1.05	-5.8	13.5	i
Cc1ccc(C)c2c1cc(C)c1nnc(SCC(=O)c3cccs3)n12	-7.54*	6.3	-7.2	i
CN1/C(=C\C(=O)C[n+]2ccc3ccccc3c2)C(C)(C)c2ccccc21	-0.22	-5.1	1.4	i
CCN(CCCNC(=O)CNC(=O)Cn1cnc2ccccc2c1=O)c1ccccc1	x	11.3	-14.2	x
CCCCN(C(=O)c1cc(S(=O)(=O)N2CCOCC2)ccc1Cl)c1c(N)n(CC(C)C)c(=O)[nH]c1=O	1.52	x	x	i
CCC(Oc1ccccc1)C(=O)Nc1ccccc1N1CCCC1 (configuration not stated)	-5.46*	12.3	-22.1	i
COc1cc(C(c2c(C)[nH][nH]c2=O)c2c(C)[nH][nH]c2=O)cc([N+](=O)[O-])c1O	1.32	26.8	-9.4	i
CC(NC(=O)c1ccc(OC2CCN(Cc3ccccn3)CC2)cc1)c1nccs1 (configuration not stated)	-0.4	-5.3	-4.3	i
COc1cc(/C=N/NC(=O)c2ccncc2)ccc1OC(=O)c1cc(OC)c(OC)c(OC)c1	-1.09	-0.5	-40.7	+
Cc1ccc(S(=O)(=O)Nc2ccccc2C(=O)N2CCCCC2)cc1	-0.27	-3.1	-24.4	i
O=C(Nc1nnc(C2=COCCO2)o1)c1ccc([N+](=O)[O-])cc1	0.09	6.0	-6.3	i
CN(C(=O)c1ccc2c(c1)SC1=NS(=O)(=O)CCN12)C(c1ccccc1)c1ccccc1	0.71	-0.2	-35.7	+
Cc1ccc2sc(N(CCCN(C)C)C(=O)c3nc4ccccc4s3)nc2c1C	-0.54	-4.8	4.8	i
SMILES	Kir21 block	M18AAP inhibitor	DNA FID counter	Rce1 inh
CC(/C=N\NC(=O)CN1CCN(S(=O)(=O)c2ccc(C)cc2)CC1)=C\c1ccccc1	-1.48	-2.7	-5.7	+
COc1cccc(NC(=S)N(CCCN2CCCC2)Cc2cccn2Cc2ccc(Cl)cc2)c1	-8.49*	14.4	36.9*	i
CCOC(=O)c1ccc(-c2ccc(/C=N/NC(=O)Cc3nnc(N)s3)o2)cc1	0.78	28.9*	-32.1	x
COc1ccccc1C(=O)Nc1c(C(=O)N(CCN(C)C)Cc2ccco2)oc2ccccc12	-3.69	-16.3	37.3*	i
COc1ccc2c(c1)c1ncn(CCN3CCCCC3)c(=O)c1n2C	1.2	1.2	18.5	+
CC(C)N1CCN(S(=O)(=O)c2ccc3ccccc3c2)CC1	1.49	0.2	4.6	+
COc1ccc(CNC(=O)C2CC(=O)N(C3CCCC3)C2)cc1 (configuration not stated)	0.01	-2.2	-6.5	i
CCOC(=O)C1C(c2ccc(O)c(OCC)c2)NC(=S)NC1(O)C(F)(F)F (configuration not stated)	0.63	-2.1	-5.8	i
CS(=O)(=O)Nc1ccc(C(=O)NCCSc2ccc(Cl)cc2)cc1	0.65	2.0	-0.6	i
CC1=C(C(=O)OCc2ccccc2)C(c2ccc(-c3ccccc3)cc2)NC(=O)N1CCCC(=O)O (configuration not stated)	0.43	x	x	+
COc1ccc(OC)c(NC(=O)CN(C)CC(=O)Nc2ccccc2Cl)c1	0.34	-7.7	-30.7	i
CCN(CC)c1nc2ccccc2c(N)c1-c1ccccc1	-5.14*	2.7	8.8	i
O=[N+]([O-])c1c(Nc2cccc(O)c2)cc(Cl)c2nonc12	-7.36*	-6.1	10.4	i
O=C(NCC1CC1)c1cc(-c2ccccc2)nn1CC1CC(c2cccc([N+](=O)[O-])c2)=NO1 (configuration not stated)	2.79	x	x	+
COc1ccccc1C(c1c(O)nc(SC)[nH]c1=O)c1c(O)nc(SC)[nH]c1=O	0.01	x	x	i
CCn1ccnc1CN(C)Cc1c(C(=O)N2C[C@@H](C)O[C@@H](C)C2)nc2ccc(Cl)cn12	-0.67	-7.8	-5.8	i
COc1ccc(N2C(=O)CC(SCc3ccc(Cl)cc3)C2=O)cc1 (configuration not stated)	0.15	-14.5	-20.0	i
Nc1c2c(nn1-c1ccc(F)cc1)CSC2	-0.34	-19.7	10.5	i
CCOC(=O)c1c(N)sc2c(OCC)c(Br)ccc12	-0.32	-4.5	2.9	i
COc1cc(CNC2CCCCCCC2)cc(Br)c1OCC#N	-4.8*	-0.3	17.7	i
Nc1c2ccccc2nc2ccccc12	0.95	2.7	51.3*	i
CCN1CCN(CCOc2cccc(Oc3ccccc3)c2)CC1	-4.49*	3.7	15.5	i
COC(=O)C1CCN(CCCOc2ccc(CN3CCN(c4ccc([N+](=O)[O-])cc4)CC3)cc2)CC1	1.22	3.2	46.5*	i
Cc1ccc(S(=O)(=O)CCC(=O)c2cccc([N+](=O)[O-])c2)cc1	-9.46*	-113.0	-5.9	i
CCOc1ccc(-n2c(SCc3ccc([N+](=O)[O-])cc3)nnc2-c2ccc(OC)cc2)cc1	0.74	3.7	-15.8	+
SMILES	Kir21 block	M18AAP inhibitor	DNA FID counter	Rce1 inh
C#CCNC(=O)C1=C[C@@H](C2CC2)C[C@@H](OCc2ccc(CO)cc2)O1	-6.55*	4.0	-20.4	i
Cc1ccn2c(C(=O)NN=C3CCCCCCC3)c(C)nc2c1	-0.57	5.5	-7.6	i
CCOc1ccc(/C=N/N2C(C)CCCC2C)cc1OC (configuration not stated)	-1.43	8.3	-6.4	i
Cc1cccc(N(C)S(=O)(=O)c2csc(C(N)=O)c2)c1	-1.52	-3.1	-2.9	i
CCc1cc(=O)oc2c3c(cc(OCC(=O)NCCCC(=O)O)c12)OC(C)(C)CC3	1.22	-0.4	-34.8	+
CNC(=S)N(CCc1c(C)[nH]c2ccc(C)cc12)Cc1ccco1	-5.03*	2.1	-6.8	i
COc1ccc(/C=C(\C#N)C(=O)Nc2cccc3ncccc23)cc1OC	-0.5	7.9	-13.8	i
O=C(NCC1(c2ccccc2)CCCC1)c1ccccc1	-0.26	6.0	-11.1	i
Cc1cccc(-n2c(CNC(=O)c3cccc([N+](=O)[O-])c3C)n[nH]c2=S)c1	1.86	30.1*	0.5	i
NC(=O)c1cc(S(=O)(=O)N2CCc3ccccc3C2)cs1	1.26	-11.9	-3.5	i
